HCMV inh: inhibitors of human cytomegalovirus | HFF cells, HCMV-luciferase reporter, 72 h; active compounds read low | activity change, negative = inhibition, % at 57.5 µM | 4.5% of 410,000 active; in the data active means activity change below about -60%; inconclusive means no clear call, values can overlap the other calls; inactive means above about -39%
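Luciferase read-out from HCMV-luciferase-infected HFFs (MOI 1 PFU/cell) 72 h post infection at 37C; compounds added after 16 h cell attachment; activity normalized between buffer-only basal and Salinomycin (10uM) inhibitor controls.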
Pf growth 48h: P. falciparum growth inhibition at 48 hours (one generation) | P. falciparum luciferase growth in erythrocytes, 48 h | Potency, µM (doses to about 28.7 µM), without a hit: top-dose activity change, negative = inhibition, usual class: inhibitors | AID 504832 | 5.9% of 310,000 active; further: potency means the concentration at half of the fitted maximal effect
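Compounds are pin-transferred into medium, infected erythrocytes (2% hematocrit, 0.1% parasitemia final) are added, and plates sit one parasite generation at 37 C in 5% CO2. Detection reagent is then added and luminescence measured.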
Pf growth 96h: P. falciparum growth inhibition at 96 hours. P. falciparum luciferase reporter growth, 96 h. Potency, µM (doses to about 28.7 µM), for inactives: at the highest dose activity change, negative = inhibition, most hits filed as inhibitors. 6.9% of 320,000 active; further: potency means the concentration at half of the fitted maximal effect
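P. falciparum expressing integrated firefly luciferase grown in erythrocytes (2% hematocrit, 0.05% parasitemia final) with compounds for 96 hours at 37 C, 5% CO2. Growth inhibition read as loss of luminescence after adding luciferase detection reagent.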
HCV inhibitor: blocks hepatitis C virus | Huh7.5.1 HCVcc-Cre infection, luciferase reporter, 44 h | Potency, µM (series often up to 41.8 µM), without a hit: at the top dose activity change, negative = inhibition, usual class: inhibitors | 3.4% of 340,000 active; further: potency means the concentration at half of the fitted maximal effect
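Luciferase read-out (15 sec integration) after a 15 min room-temperature substrate step quantifies HCVcc-Cre infection. Cells, 1,000 per well, had compound added 4 h post-plating, then virus at ~0.5 moi, and were cultured 44 h.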
* marks the source's active call; other numbers are inactive results. Shown are actives, neighbours in structure and some others; about 13% of the full set was active somewhere. Unless noted, the call rests on the fitted dose curve; in most records, active means well fitted inhibition curve with a large enough effect; inconclusive means small, poorly fitted or top-dose-only effect, or another doubt; inactive means no such curve, though single readings can be large or run the other way. On the % scale 0 is the no-effect control and ±100 the full control effect.

For O=C1C=CN(C2OC(CO)C(O)C2O)C(=O)C1 (configuration not stated) the results were HCMV inh -73*.
Screening CCS(=O)(=O)Nc1ccc(C2=NN(C(=O)c3ccco3)C(c3ccc(C)cc3)C2)cc1 (configuration not stated) returned HCMV inh -3, Pf growth 48h 10µM*, Pf growth 96h inconclusive and HCV inhibitor inconclusive.
For CS(=O)(=O)Cc1ccc(C(=O)Nc2cccc(-c3nc4ccccc4[nH]3)c2)cc1 the results were HCMV inh 7, Pf growth 48h -44%, Pf growth 96h 8.3µM* and HCV inhibitor inconclusive.
For O=c1[nH]c2cc3c(cc2cc1C(c1nnnn1CC1CCCO1)N1CCCC1)OCO3 (configuration not stated) the results were HCMV inh -34, Pf growth 48h -2%, Pf growth 96h inconclusive and HCV inhibitor -9%.
Screening Cc1ccc(C)n1C1C(=O)N(Cc2ccc(C(F)(F)F)cc2)c2ccc(F)cc21 (configuration not stated) returned HCMV inh 0.
Screening COc1ccc(C(NC(C)=O)c2cc(Cl)c3cccnc3c2O)cc1 (configuration not stated) returned HCMV inh -99*, Pf growth 48h inconclusive, Pf growth 96h inconclusive and HCV inhibitor 10µM*.
For CCCCNC(=O)C(NC(=O)c1cnc(C)cn1)C(=O)c1ccccc1 (configuration not stated) the results were HCMV inh -10.
`NCCc1c(-c2ccccc2)n(-c2ccccc2)c2ccccc12` gave HCMV inh -4, Pf growth 48h 15µM*, Pf growth 96h inconclusive and HCV inhibitor 11µM*.
Screening N#Cc1c(N(CC(=O)O)CC(=O)O)sc(C(=O)O)c1CC(=O)O returned Pf growth 48h -1% and Pf growth 96h -13%.
Screening COc1ccc(-c2nnc(SCC(=O)Nc3ccccc3OC)o2)cc1 returned HCMV inh 180, Pf growth 48h 175%, Pf growth 96h inconclusive and HCV inhibitor 6%.
`CCOC(=O)N1CCN(C(=O)CN(c2cccc(C)c2)S(=O)(=O)c2ccccc2)CC1` gave HCMV inh -6, Pf growth 48h inconclusive, Pf growth 96h -1% and HCV inhibitor -3%.
For O=C(Nc1ccc(Cl)cc1)Nc1cc([N+](=O)[O-])ccc1F the results were HCMV inh -79*, Pf growth 48h inconclusive, Pf growth 96h -102% and HCV inhibitor -2%.
For Cn1c2ccsc2c2cnn(Cc3ccc(F)cc3)c(=O)c21 the results were Pf growth 48h inconclusive and Pf growth 96h 9%.
COCCOC(=O)c1[nH]c2c(c1C)C(=O)CC(c1ccc(F)cc1)C2 (configuration not stated) was read as HCMV inh 26, Pf growth 96h inconclusive and HCV inhibitor inconclusive.
Screening CCOC(=O)/C(C#N)=C/c1cn(CCOc2ccccc2)c2ccccc12 returned HCMV inh -25, Pf growth 48h 14%, Pf growth 96h 9.3µM* and HCV inhibitor inconclusive.
Cc1ccc(C)c(Nc2ncnc(N)c2[N+](=O)[O-])c1 was read as HCMV inh -27, Pf growth 48h 3%, Pf growth 96h 2.1µM* and HCV inhibitor 6%.
Cn1cc(S(=O)(=O)c2ccc(Cl)cc2)c(=O)c2cc(F)c(N3CCCCCC3)cc21 was read as HCMV inh -8.
Screening CCOc1ccc(CC(=O)NC2CC(=O)N(c3ccc4c(c3)OCCO4)C2)cc1 (configuration not stated) returned HCMV inh -39.
`CCOC(=O)c1c(C)c(-c2ccccc2)n(CC(=O)Nc2cccc(F)c2)c1C` gave HCMV inh 0.
`CSCCC(NC(=O)c1cccc(S(=O)(=O)N2CCOCC2)c1)C(=O)Nc1cccc(C)c1` (configuration not stated) gave HCMV inh -33, Pf growth 48h -21%, Pf growth 96h inconclusive and HCV inhibitor 8%.
COC(=O)c1ccc(COc2ccc(-c3nn[nH]n3)cc2)cc1 was read as HCMV inh -107*, Pf growth 48h -7%, Pf growth 96h 62% and HCV inhibitor 7%.
For Cc1cc(C)cc(Nc2nc(-c3ccc(S(=O)(=O)N4CCCC4)cc3)cs2)c1 the results were HCMV inh -77*, Pf growth 48h inconclusive, Pf growth 96h 6% and HCV inhibitor 10µM*.
For CCOc1ccc(N2C(=O)N(Cc3ccc(C)cc3C)c3ccccc3S2(=O)=O)cc1 the results were HCMV inh -9.
